From PubChem BioAssay (NCATS)
Results filed as inconclusive are left out. Active and inactive are the calls of the source. Calls follow the shape of the dose curve; as a rule, active = well fitted inhibition curve with a large enough effect; inconclusive = small, poorly fitted or top-dose-only effect; inactive = flat fitted curve, though single readings scatter.

tested on: DIV14; assay: qHTS profiling for inhibitors of Plasmodium falciparum proliferation (AID 504749);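 also: 0% = DMSO vehicle and full inhibition = artemisinin control; nearly all actives have a fitted effect of over 60% in size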; settings: P. falciparum in erythrocytes, SYBR Green DNA, 72 h; series mostly up to 28.7 µM; activity, negative = inhibition: at the top concentration
Procedure, shortened: (§1)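 Quantitative HTS: compounds pinned into medium, infected erythrocytes added (0.3% parasitemia, 2.5% hematocrit), 72 h culture at 37 C under 5% CO2. Saponin/Triton lysis with SYBR Green I, overnight RT, then fluorescence read.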

| Structure (SMILES) | activity, negative = inhibition |
| --- | --- |
| C[N+]1([O-])[C@@H]2CC(OC(=O)[C@@H](CO)c3ccccc3)C[C@@H]1[C@H]1O[C@H]12 (stereo not given in full) | -1.63% (inactive) |
| ClC1=C(Cl)C2(Cl)C3C4CC(C5OC45)C3C1(Cl)C2(Cl)Cl (stereo not given) | -17.1% (inactive) |
| CCNC[C@H](O)c1cccc(O)c1 | -4.95% [at 12.8 µM] (inactive) |

tested on: DIV17; assay: as above; settings: P. falciparum in erythrocytes, SYBR Green DNA, 72 h; series mostly up to 28.7 µM; activity, negative = inhibition: at the top concentration
Procedure, shortened: as §1

| Structure (SMILES) | activity, negative = inhibition |
| --- | --- |
| C[N+]1([O-])[C@@H]2CC(OC(=O)[C@@H](CO)c3ccccc3)C[C@@H]1[C@H]1O[C@H]12 (stereo not given in full) | 12.8% (inactive) |
| ClC1=C(Cl)C2(Cl)C3C4CC(C5OC45)C3C1(Cl)C2(Cl)Cl (stereo not given) | -28% (inactive) |
| CCNC[C@H](O)c1cccc(O)c1 | -7.79% [at 12.8 µM] (inactive) |

tested on: DIV30; assay: as above; settings: P. falciparum in erythrocytes, SYBR Green DNA, 72 h; series mostly up to 28.7 µM; activity, negative = inhibition: at the top concentration
Procedure, shortened: as §1

| Structure (SMILES) | activity, negative = inhibition |
| --- | --- |
| C[N+]1([O-])[C@@H]2CC(OC(=O)[C@@H](CO)c3ccccc3)C[C@@H]1[C@H]1O[C@H]12 (stereo not given in full) | -0.31% (inactive) |
| ClC1=C(Cl)C2(Cl)C3C4CC(C5OC45)C3C1(Cl)C2(Cl)Cl (stereo not given) | 1.56% (inactive) |
| CCNC[C@H](O)c1cccc(O)c1 | -1.61% [at 12.8 µM] (inactive) |

tested on: Dd2; assay: as above; settings: P. falciparum in erythrocytes, SYBR Green DNA, 72 h; series mostly up to 28.7 µM; activity, negative = inhibition: at the top concentration
Procedure, shortened: as §1

| Structure (SMILES) | Potency | activity, negative = inhibition |
| --- | --- | --- |
| C[N+]1([O-])[C@@H]2CC(OC(=O)[C@@H](CO)c3ccccc3)C[C@@H]1[C@H]1O[C@H]12 (stereo not given in full) | inactive |  |
| C[C@]12CC[C@H](O)CC1=CCC1C2CC[C@]2(C)C(=O)CC[C@@H]12 (stereo not given in full) |  | 8.53% (inactive) |
| ClC1=C(Cl)C2(Cl)C3C4CC(C5OC45)C3C1(Cl)C2(Cl)Cl (stereo not given) |  | -20% (inactive) |
| CCNC[C@H](O)c1cccc(O)c1 |  | -1.2% [at 12.8 µM] (inactive) |

tested on: ECU; assay: as above; settings: P. falciparum in erythrocytes, SYBR Green DNA, 72 h; series mostly up to 28.7 µM; activity, negative = inhibition: at the top concentration
Procedure, shortened: as §1

| Structure (SMILES) | Potency | activity, negative = inhibition |
| --- | --- | --- |
| C[N+]1([O-])[C@@H]2CC(OC(=O)[C@@H](CO)c3ccccc3)C[C@@H]1[C@H]1O[C@H]12 (stereo not given in full) | inactive |  |
| C[C@]12CC[C@H](O)CC1=CCC1C2CC[C@]2(C)C(=O)CC[C@@H]12 (stereo not given in full) |  | -0.315% (inactive) |
| ClC1=C(Cl)C2(Cl)C3C4CC(C5OC45)C3C1(Cl)C2(Cl)Cl (stereo not given) |  | -14.4% (inactive) |
| CCNC[C@H](O)c1cccc(O)c1 |  | 2.53% [at 12.8 µM] (inactive) |

tested on: FAB9; assay: as above; settings: P. falciparum in erythrocytes, SYBR Green DNA, 72 h; series mostly up to 28.7 µM; activity, negative = inhibition: at the top concentration
Procedure, shortened: as §1

| Structure (SMILES) | Potency | activity, negative = inhibition |
| --- | --- | --- |
| C[N+]1([O-])[C@@H]2CC(OC(=O)[C@@H](CO)c3ccccc3)C[C@@H]1[C@H]1O[C@H]12 (stereo not given in full) | inactive |  |
| C[C@]12CC[C@H](O)CC1=CCC1C2CC[C@]2(C)C(=O)CC[C@@H]12 (stereo not given in full) |  | 2.62% (inactive) |
| ClC1=C(Cl)C2(Cl)C3C4CC(C5OC45)C3C1(Cl)C2(Cl)Cl (stereo not given) |  | -7.25% (inactive) |
| CCNC[C@H](O)c1cccc(O)c1 |  | 18.4% [at 12.8 µM] (inactive) |

tested on: GB4; assay: as above; settings: P. falciparum in erythrocytes, SYBR Green DNA, 72 h; series mostly up to 28.7 µM; activity, negative = inhibition: at the top concentration
Procedure, shortened: as §1

| Structure (SMILES) | activity, negative = inhibition |
| --- | --- |
| C[N+]1([O-])[C@@H]2CC(OC(=O)[C@@H](CO)c3ccccc3)C[C@@H]1[C@H]1O[C@H]12 (stereo not given in full) | 0.401% (inactive) |
| ClC1=C(Cl)C2(Cl)C3C4CC(C5OC45)C3C1(Cl)C2(Cl)Cl (stereo not given) | -17.9% (inactive) |
| CCNC[C@H](O)c1cccc(O)c1 | -5.62% [at 12.8 µM] (inactive) |

tested on: HB3; assay: as above; settings: P. falciparum in erythrocytes, SYBR Green DNA, 72 h; series mostly up to 28.7 µM; activity, negative = inhibition: at the top concentration
Procedure, shortened: as §1

| Structure (SMILES) | Potency | activity, negative = inhibition |
| --- | --- | --- |
| C[N+]1([O-])[C@@H]2CC(OC(=O)[C@@H](CO)c3ccccc3)C[C@@H]1[C@H]1O[C@H]12 (stereo not given in full) | inactive |  |
| C[C@]12CC[C@H](O)CC1=CCC1C2CC[C@]2(C)C(=O)CC[C@@H]12 (stereo not given in full) |  | 2.75% (inactive) |
| ClC1=C(Cl)C2(Cl)C3C4CC(C5OC45)C3C1(Cl)C2(Cl)Cl (stereo not given) |  | -19.7% (inactive) |
| CCNC[C@H](O)c1cccc(O)c1 |  | 9.82% [at 12.8 µM] (inactive) |

tested on: ICS; assay: as above; settings: P. falciparum in erythrocytes, SYBR Green DNA, 72 h; series mostly up to 28.7 µM; activity, negative = inhibition: at the top concentration
Procedure, shortened: as §1

| Structure (SMILES) | Potency | activity, negative = inhibition |
| --- | --- | --- |
| C[N+]1([O-])[C@@H]2CC(OC(=O)[C@@H](CO)c3ccccc3)C[C@@H]1[C@H]1O[C@H]12 (stereo not given in full) | inactive |  |
| C[C@]12CC[C@H](O)CC1=CCC1C2CC[C@]2(C)C(=O)CC[C@@H]12 (stereo not given in full) |  | 3.32% (inactive) |
| CCNC[C@H](O)c1cccc(O)c1 |  | -1.32% [at 12.8 µM] (inactive) |

tested on: JCK; assay: as above; settings: P. falciparum in erythrocytes, SYBR Green DNA, 72 h; series mostly up to 28.7 µM; activity, negative = inhibition: at the top concentration
Procedure, shortened: as §1

| Structure (SMILES) | Potency | activity, negative = inhibition |
| --- | --- | --- |
| C[N+]1([O-])[C@@H]2CC(OC(=O)[C@@H](CO)c3ccccc3)C[C@@H]1[C@H]1O[C@H]12 (stereo not given in full) | inactive |  |
| C[C@]12CC[C@H](O)CC1=CCC1C2CC[C@]2(C)C(=O)CC[C@@H]12 (stereo not given in full) |  | 13.2% (inactive) |
| ClC1=C(Cl)C2(Cl)C3C4CC(C5OC45)C3C1(Cl)C2(Cl)Cl (stereo not given) |  | 3.08% (inactive) |
| CCNC[C@H](O)c1cccc(O)c1 |  | 10.2% [at 12.8 µM] (inactive) |

tested on: N140; assay: as above; settings: P. falciparum in erythrocytes, SYBR Green DNA, 72 h; series mostly up to 28.7 µM; activity, negative = inhibition: at the top concentration
Procedure, shortened: as §1

| Structure (SMILES) | Potency | activity, negative = inhibition |
| --- | --- | --- |
| C[N+]1([O-])[C@@H]2CC(OC(=O)[C@@H](CO)c3ccccc3)C[C@@H]1[C@H]1O[C@H]12 (stereo not given in full) | inactive |  |
| C[C@]12CC[C@H](O)CC1=CCC1C2CC[C@]2(C)C(=O)CC[C@@H]12 (stereo not given in full) |  | 5.92% (inactive) |
| ClC1=C(Cl)C2(Cl)C3C4CC(C5OC45)C3C1(Cl)C2(Cl)Cl (stereo not given) |  | -11.3% (inactive) |
| CCNC[C@H](O)c1cccc(O)c1 |  | 14.6% [at 12.8 µM] (inactive) |

tested on: P93_24; assay: as above; settings: P. falciparum in erythrocytes, SYBR Green DNA, 72 h; series mostly up to 28.7 µM; activity, negative = inhibition: at the top concentration
Procedure, shortened: as §1

| Structure (SMILES) | Potency | activity, negative = inhibition |
| --- | --- | --- |
| C[N+]1([O-])[C@@H]2CC(OC(=O)[C@@H](CO)c3ccccc3)C[C@@H]1[C@H]1O[C@H]12 (stereo not given in full) | inactive |  |
| C[C@]12CC[C@H](O)CC1=CCC1C2CC[C@]2(C)C(=O)CC[C@@H]12 (stereo not given in full) |  | -4.89% (inactive) |
| ClC1=C(Cl)C2(Cl)C3C4CC(C5OC45)C3C1(Cl)C2(Cl)Cl (stereo not given) |  | -25.8% (inactive) |
| CCNC[C@H](O)c1cccc(O)c1 |  | 1.38% [at 12.8 µM] (inactive) |

tested on: P94_40; assay: as above; settings: P. falciparum in erythrocytes, SYBR Green DNA, 72 h; series mostly up to 28.7 µM; activity, negative = inhibition: at the top concentration
Procedure, shortened: as §1

| Structure (SMILES) | Potency | activity, negative = inhibition |
| --- | --- | --- |
| C[N+]1([O-])[C@@H]2CC(OC(=O)[C@@H](CO)c3ccccc3)C[C@@H]1[C@H]1O[C@H]12 (stereo not given in full) | inactive |  |
| C[C@]12CC[C@H](O)CC1=CCC1C2CC[C@]2(C)C(=O)CC[C@@H]12 (stereo not given in full) |  | 16.2% (inactive) |
| CCNC[C@H](O)c1cccc(O)c1 |  | 8.23% [at 12.8 µM] (inactive) |

tested on: PAD; assay: as above; settings: P. falciparum in erythrocytes, SYBR Green DNA, 72 h; series mostly up to 28.7 µM; activity, negative = inhibition: at the top concentration
Procedure, shortened: as §1

| Structure (SMILES) | Potency | activity, negative = inhibition |
| --- | --- | --- |
| C[N+]1([O-])[C@@H]2CC(OC(=O)[C@@H](CO)c3ccccc3)C[C@@H]1[C@H]1O[C@H]12 (stereo not given in full) | inactive |  |
| C[C@]12CC[C@H](O)CC1=CCC1C2CC[C@]2(C)C(=O)CC[C@@H]12 (stereo not given in full) |  | 12.1% (inactive) |
| ClC1=C(Cl)C2(Cl)C3C4CC(C5OC45)C3C1(Cl)C2(Cl)Cl (stereo not given) |  | -1.18% (inactive) |
| CCNC[C@H](O)c1cccc(O)c1 |  | 1.67% [at 12.8 µM] (inactive) |
